# Laboratory results: PubChem BioAssay AID1159580 (chemical genetic matrix, 2015)
# “And” between values parts separate entries of the source, which are not always exact repeats. Identical values can stand only once. The campaign covered roughly 5,500 compounds. About 2,000 (36%) were called active. Another 18% or so got no clear call; they are omitted. Cut-off read from the data, not from the text of the source: active = normalized growth mostly below about 0.91 (no sharp cut-off); inconclusive = no clear call, values can overlap the other calls; inactive = mostly above about 0.92. Some of the results follow.
# Test: chemical genetic growth profiling, strain panel (AID 1159580);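 note: tested at 20 µM; growth read once vehicle control cultures reached saturation at 30 °C; 1 = growth at the plate median or of vehicle wells; lower values mean less growth of the strain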
# Conditions: S. cerevisiae deletion strains, growth OD
smiles,measurement,setting,value
CC(=O)[C@H]1CCC2C3CC=C4C[C@@H](O)CC[C@]4(C)C3CC[C@@]21C (stereo partly specified),normalized growth,"locus YAL013W, strain DEP1, stronger effect = lower value",0.999 (inactive)
same,normalized growth,"locus YAL021C, strain ccr4, stronger effect = lower value",0.958 (inactive)
same,normalized growth,"locus YAL026C, strain drs2, stronger effect = lower value",0.788 (active)
same,normalized growth,"locus YAL030W, strain snc1, stronger effect = lower value",0.956 (inactive)
same,normalized growth,"locus YBL061C, strain skt5, stronger effect = lower value",0.981 (inactive)
same,normalized growth,"locus YBR009C, strain hhf1, stronger effect = lower value",0.929 (inactive)
same,normalized growth,"locus YBR021W, strain FUR4, stronger effect = lower value",0.962 (inactive)
same,normalized growth,"locus YBR023C, strain chs3, stronger effect = lower value",0.969 (inactive)
same,normalized growth,"locus YBR171W, strain sec66, stronger effect = lower value",0.996 (inactive)
same,normalized growth,"locus YBR229C, strain ROT2, stronger effect = lower value",1.01 (inactive)
same,normalized growth,"locus YBR231C, strain swc5, stronger effect = lower value",0.955 (inactive)
same,normalized growth,"locus YBR279W, strain paf1, stronger effect = lower value",0.981 (inactive)
same,normalized growth,"locus YCL011C, strain gbp2, stronger effect = lower value",0.947 (inactive)
same,normalized growth,"locus YCL016C, strain dcc1, stronger effect = lower value",0.95 (inactive)
same,normalized growth,"locus YCL029C, strain bik1, stronger effect = lower value",0.966 (inactive)
same,normalized growth,"locus YCL069W, strain vba3, stronger effect = lower value",0.897 (active)
same,normalized growth,"locus YCR088W, strain abp1, stronger effect = lower value",1.02 (inactive)
same,normalized growth,"locus YDL005C, strain med2, stronger effect = lower value",1 (inactive)
same,normalized growth,"locus YDL035C, strain GPR1, stronger effect = lower value",0.863 (inactive)
same,normalized growth,"locus YDL040C, strain nat1, stronger effect = lower value",1.01 (inactive)
same,normalized growth,"locus YDL074C, strain BRE1, stronger effect = lower value",0.836 (inactive)
same,normalized growth,"locus YDL101C, strain DUN1, stronger effect = lower value",0.985 (inactive)
same,normalized growth,"locus YDL134C, strain PPH21, stronger effect = lower value",0.957 (inactive)
same,normalized growth,"locus YDL185W, strain tfp1, stronger effect = lower value",1.02 (inactive)
same,normalized growth,"locus YDL192W, strain arf1, stronger effect = lower value",1.02 (inactive)
same,normalized growth,"locus YDR001C, strain nth1, stronger effect = lower value",1.02 (inactive)
same,normalized growth,"locus YDR069C, strain doa4, stronger effect = lower value",0.965 (inactive)
same,normalized growth,"locus YDR101C, strain arx1, stronger effect = lower value",1.01 (inactive)
same,normalized growth,"locus YDR137W, strain rgp1, stronger effect = lower value",0.518 (active)
same,normalized growth,"locus YDR150W, strain NUM1, stronger effect = lower value",1.01 (inactive)
same,normalized growth,"locus YDR159W, strain sac3, stronger effect = lower value",0.927 (inactive)
same,normalized growth,"locus YDR162C, strain NBP2, stronger effect = lower value",0.958 (inactive)
same,normalized growth,"locus YDR195W, strain ref2",1.28 [resistant] (active)
same,normalized growth,"locus YDR297W, strain sur2, stronger effect = lower value",0.973 (inactive)
same,normalized growth,"locus YDR318W, strain mcm21, stronger effect = lower value",0.94 (inactive)
same,normalized growth,"locus YDR334W, strain swr1, stronger effect = lower value",1.03 (inactive)
same,normalized growth,"locus YDR335W, strain msn5, stronger effect = lower value",0.958 (inactive)
same,normalized growth,"locus YDR388W, stronger effect = lower value",0.981 (inactive)
same,normalized growth,"locus YDR392W, strain spt3, stronger effect = lower value",0.335 (active)
same,normalized growth,"locus YDR502C, strain sam2, stronger effect = lower value",0.943 (inactive)
same,normalized growth,"locus YEL003W, strain gim4, stronger effect = lower value",0.938 (inactive)
same,normalized growth,"locus YEL037C, strain rad23, stronger effect = lower value",0.976 (inactive)
same,normalized growth,"locus YEL061C, strain CIN8 (second series), stronger effect = lower value",1.01 (inactive)
same,normalized growth,"locus YEL061C, strain CIN8, stronger effect = lower value",1.01 (inactive)
same,normalized growth,"locus YER015W, strain faa2, stronger effect = lower value",0.939 (inactive)
same,normalized growth,"locus YER016W, strain bim1, stronger effect = lower value",0.996 (inactive)
same,normalized growth,"locus YER110C, stronger effect = lower value",1.03 (inactive)
same,normalized growth,"locus YER111C, strain swi4, stronger effect = lower value",1.01 (inactive)
same,normalized growth,"locus YER155C, strain BEM2 (second series), stronger effect = lower value",0.774 (active)
same,normalized growth,"locus YER155C, strain BEM2, stronger effect = lower value",1.01 (inactive)
same,normalized growth,"locus YER167W, strain BCK2, stronger effect = lower value",0.926 (inactive)
same,normalized growth,"locus YFR010W, strain ubp6, stronger effect = lower value",1.05 (inactive)
same,normalized growth,"locus YGL078C, strain dbp3, stronger effect = lower value",1.02 (inactive)
same,normalized growth,"locus YGL086W, strain mad1, stronger effect = lower value",0.944 (inactive)
same,normalized growth,"locus YGL167C, strain pmr1, stronger effect = lower value",0.996 (inactive)
same,normalized growth,"locus YGL173C, strain kem1, stronger effect = lower value",0.923 (inactive)
same,normalized growth,"locus YGL227W, strain vid30, stronger effect = lower value",1.01 (inactive)
same,normalized growth,"locus YGL240W, strain doc1, stronger effect = lower value",0.982 (inactive)
same,normalized growth,"locus YGL248W, strain PDE1, stronger effect = lower value",0.962 (inactive)
same,normalized growth,"locus YGL253W, strain hxk2, stronger effect = lower value",0.9 (active)
same,normalized growth,"locus YGR078C, strain PAC10, stronger effect = lower value",0.879 (inactive)
same,normalized growth,"locus YGR135W, strain pre9, stronger effect = lower value",0.904 (inactive)
same,normalized growth,"locus YGR229C, strain SMI1, stronger effect = lower value",0.958 (inactive)
same,normalized growth,"locus YGR252W, strain gcn5, stronger effect = lower value",0.65 (active)
same,normalized growth,"locus YHR013C, strain ard1, stronger effect = lower value",0.948 (inactive)
same,normalized growth,"locus YHR027C, strain rpn1, stronger effect = lower value",0.961 (inactive)
same,normalized growth,"locus YHR030C, strain SLT2, stronger effect = lower value",0.95 (inactive) and 0.954 (inactive)
same,normalized growth,"locus YHR079C, strain IRE1 (second series), stronger effect = lower value",0.998 (inactive)
same,normalized growth,"locus YHR079C, strain IRE1, stronger effect = lower value",0.988 (inactive)
same,normalized growth,"locus YHR094C, strain hxt1, stronger effect = lower value",1.03 (inactive)
same,normalized growth,"locus YHR129C, strain ARP1, stronger effect = lower value",1.01 (inactive)
same,normalized growth,"locus YHR142W, strain chs7, stronger effect = lower value",0.862 (active)
same,normalized growth,"locus YHR200W, strain rpn10, stronger effect = lower value",0.965 (inactive)
same,normalized growth,"locus YIL066C, strain RNR3, stronger effect = lower value",0.865 (inactive)
same,normalized growth,"locus YIL073C, strain SPO22, stronger effect = lower value",0.807 (inactive)
same,normalized growth,"locus YIL125W, strain kgd1, stronger effect = lower value",1.03 (inactive)
same,normalized growth,"locus YIR030C, strain dcg1, stronger effect = lower value",1.04 (inactive)
same,normalized growth,"locus YJL092W, strain hpr5, stronger effect = lower value",0.97 (inactive)
same,normalized growth,"locus YJL095W, strain BCK1 (second series), stronger effect = lower value",0.935 (inactive)
same,normalized growth,"locus YJL095W, strain BCK1, stronger effect = lower value",0.754 (active) and 0.958 (inactive)
same,normalized growth,"locus YJL115W, strain asf1, stronger effect = lower value",0.994 (inactive)
same,normalized growth,"locus YJL129C, strain trk1, stronger effect = lower value",0.935 (inactive)
same,normalized growth,"locus YJL134W, strain LCB3, stronger effect = lower value",1.01 (inactive)
same,normalized growth,"locus YJL154C, strain vps35, stronger effect = lower value",1.01 (inactive)
same,normalized growth,"locus YJL164C, strain tpk1, stronger effect = lower value",0.923 (inactive)
same,normalized growth,"locus YJL166W, strain qcr8, stronger effect = lower value",0.895 (active)
same,normalized growth,"locus YJL168C, strain set2, stronger effect = lower value",1.03 (inactive)
same,normalized growth,"locus YJL187C, strain SWE1 (second series), stronger effect = lower value",0.945 (inactive)
same,normalized growth,"locus YJR043C, strain POL32, stronger effect = lower value",0.991 (inactive)
same,normalized growth,"locus YJR066W, strain TOR1, stronger effect = lower value",0.866 (inactive)
same,normalized growth,"locus YJR075W, strain HOC1, stronger effect = lower value",0.933 (inactive)
